Screen size: about 360,000 compounds; about 2,100 (0.58%) were called active. Shown is part of a subset that was picked to be rich in actives. A number with no mark means an inactive call.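 How the source made its calls: active means inhibition at 20 µM, scaled to each plate's controls, above about 33% (limit read from the data); inactive means the rest.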
What follows are compounds tested against 26S proteasome non-ATPase regulatory subunit 14 (Homo sapiens) (UniProt O00487) (assay: Rpn11 (PSMD14) deubiquitinase inhibitors, primary screen, biochemical, fluorescence polarization, uHTS (AID 588493)). Conditions: human 26S proteasome, Ub4-pepOG fluorescence polarization; at 20 µM; hits give high values; 20S core pre-blocked with epoxomicin.
26S proteasome non-ATPase regulatory subunit 14 (Homo sapiens), sequence (O00487 whole entry, looked up): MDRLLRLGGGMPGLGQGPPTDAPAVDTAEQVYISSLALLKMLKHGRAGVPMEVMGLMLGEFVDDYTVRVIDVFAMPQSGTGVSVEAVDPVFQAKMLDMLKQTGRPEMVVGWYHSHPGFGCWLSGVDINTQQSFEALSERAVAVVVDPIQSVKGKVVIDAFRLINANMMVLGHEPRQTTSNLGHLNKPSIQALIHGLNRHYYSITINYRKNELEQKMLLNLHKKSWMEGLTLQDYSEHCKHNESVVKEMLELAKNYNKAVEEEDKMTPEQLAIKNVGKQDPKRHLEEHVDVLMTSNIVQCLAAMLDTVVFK

Row | SMILES | inhibition
1 | Cc1ccc(OCCCC(=O)Nc2ccc(N3CCOCC3)cc2)cc1 | 1.7%
2 | CCC(=C/c1sc2ccc3ccccc3c2[n+]1C)/C=C1\Sc2ccc3ccccc3c2N1C | 70% (active)
3 | N#Cc1cccc(NC(=O)COC(=O)c2ccccc2C(=O)c2ccc(Cl)c([N+](=O)[O-])c2)c1 | -2.3%
4 | Cc1ccc(Cc2c(-c3ccco3)nc3ccc(Cl)cn23)cc1 | 18.2%
5 | CCOc1ncccc1C(=O)OCC(=O)Nc1cccc(S(=O)(=O)N2CCCCCC2)c1 | 1.7%
6 | CCOc1ccc2nc(C(=O)N3CCCC(C)C3)sc2c1 (centres undefined) | -2.7%
7 | CCC(=O)Nc1ccc2nc(C)n(Cc3ccccc3Cl)c(=O)c2c1 | -7.7%
8 | CCC(=O)N1CCc2cc(S(=O)(=O)NC(C(=O)N3CCc4ccccc4C3)C(C)C)ccc21 (centres undefined) | 1.1%
9 | CC(C)(C)NC(=O)CSC(=Nc1ccccc1F)NC#N | 45.6% (active)
10 | O=C(NCc1ccccc1Cl)C1CCN(S(=O)(=O)c2cccc3nonc23)CC1 | 4.7%
11 | CCCCN(C=O)c1c(CC)nc2c(OCCC3CCCCC3)cccn12 | 3.8%
12 | COc1ccc(-c2ccnc(SCC(=O)N3CCOCC3)n2)cc1 | -4%
13 | CCCCCCSc1ccc([C@@H]2[C@@H]3C(=O)N(CC)C(=O)[C@@H]3[C@]3(C(=O)OC)CCCCN23)cc1OC | 15.9%
14 | O=C(CNC(=O)c1cccnc1)N/N=C/c1cc(Br)c(O)c(Br)c1 | -14.1%
15 | COC(=O)c1ccc(OCC(=O)NC(C)(C)C)cc1 | 62.8% (active)
16 | CCOC(=O)C1(Cc2cccc(OC)c2)CCCN(C(=O)CCSC)C1 (centres undefined) | 5.4%
17 | Cc1ccc(C(=O)NCC(=O)OCc2nnc(-c3ccccc3)o2)cc1 | 3%
18 | O=C1NC(=O)C2C1C(c1ccc([N+](=O)[O-])cc1)=NN2Cc1ccccc1 (centres undefined) | 50.8% (active)
19 | Fc1ccc(CNc2nc3ccccc3n3nnnc23)cc1 | -38.7%
20 | N#Cc1c(-c2ccc(Cl)cc2)c2c([nH]c1=S)CCCC2 | 10.1%
21 | CC1CCN(c2ccc3c(c2)S(=O)(=O)c2cc(C(=O)O)ccc2C3=O)CC1 | 57.1% (active)
22 | CCC(=O)N(CCc1ccccc1)Cc1cc2cc(C)ccc2[nH]c1=O | -6.2%
23 | CCOc1cccc(/C=N/N2C(=O)CSC2=S)c1O | 32.9%
24 | CC(C)Cn1c(=O)c2ccccc2n2c(CCC(=O)NCc3ccccn3)nnc12 | 4.1%
25 | COc1ccc(Cn2c(O)c(/C=C3/C=CC=N3)c(=O)[nH]c2=O)cc1 | 14.5%

Row | SMILES | inhibition
26 | CN(C)c1ccc(-n2cccc2/C=C2/SC(=Nc3ccc(F)cc3)NC2=O)cc1 | 44% (active)
27 | O=C(/C=C/c1cccs1)c1cc(Cl)ccc1OC(=O)N1CCOCC1 | 1.7%
28 | COc1ccc(CCNC(=O)CCNS(=O)(=O)c2cc(Br)cnc2N)cc1OC | 0.1%
29 | CCN(C(=O)COc1ccc(C(=O)c2ccccc2)cc1)c1ccccc1 | -0.2%
30 | COCCCNC(=S)N1CCN(c2nc(-c3cccc(OC)c3)cs2)CC1 | 5.4%
31 | CC1CCCCC1NC(=O)CCS(=O)(=O)c1cccc2nonc12 (centres undefined) | -3.4%
32 | Cc1cc(OCC(=O)N(C)c2c(N)n(Cc3ccccc3)c(=O)[nH]c2=O)c(C(C)C)cc1Cl | -1.8%
33 | O=c1cc(CN2CCCCCCC2)c2c(ccc3ccccc32)o1 | 6.4%
34 | COc1ccccc1OCCn1c(SCC(N)=O)nc2ccccc21 | -6.3%
35 | CCC(C)Cn1c(O)cc2nn(-c3nc4ccccc4s3)c(=O)c-2c1C (centres undefined) | 95.3% (active)
36 | O=C(Nc1ccc(-c2nnc(-c3ccccc3)o2)cc1)C1CCCO1 (centres undefined) | -0.7%
37 | CCCNC(=O)C1(C)CCN(C(=O)c2ccccc2OC(F)(F)F)C1 (centres undefined) | -2.7%
38 | NC(=O)COc1ccc(/C=N/NC(=O)C2CCCN2S(=O)(=O)c2ccc(Cl)cc2)cc1 (centres undefined) | -4.1%
39 | COCCCn1c(CCC(=O)O)ccc1-c1ccc(F)cc1 | 6.6%
40 | C=CC1=C(C(=O)O)N2C(=O)[C@@H](NC(=O)/C(=N\OCC(=O)O)c3csc(N)n3)[C@H]2SC1 | -0.3%
41 | CC(=O)Nc1c2c(nn1-c1ccc(C)cc1C)CS(=O)C2 (centres undefined) | 1.3%
42 | CCOC(=O)c1ccc(-n2c(CCC(=O)O)ccc2-c2ccccc2)cc1 | 1.9%
43 | S=C(NCCCc1ccccc1)Nc1ccc(Br)cc1 | 1%
44 | Cc1csc2nc(O)c(C(=O)NCCN3CCOCC3)c(=O)n12 | -3.8%
45 | O=C1CSC(=S)N1/N=C/c1ccc(O)c([N+](=O)[O-])c1 | 48.1% (active)
46 | O=C(CCN1CCN(C/C=C/c2ccccc2)CC1)Nc1cccc(F)c1 | 2.3%
47 | CC(C)CC(O)C1CCN(C(=O)CCc2nnc(-c3ccc4c(c3)OCO4)o2)CC1 (centres undefined) | -1.9%
48 | O=C(Nc1ccc(-c2nnc(-c3ccccc3)o2)cc1)c1ccc(Br)o1 | 56.9% (active)
49 | Cc1ccc(Nc2nnc(SC(C)C(=O)NC3CC3)s2)cc1 (centres undefined) | 4.1%
50 | COc1ccc(-c2cn(-c3ccc(C)cc3)c(=O)n2CC(=O)Nc2ccc(OC)c(OC)c2)cc1 | 6.4%

Row | SMILES | inhibition
51 | CCCS(=O)(=O)N1CCCC(C(=O)NCc2ccco2)C1 (centres undefined) | 34.7% (active)
52 | COc1ccc(C(=O)NCc2ccc(Cl)cc2)cc1S(=O)(=O)N1CCCC1 | -4.5%
53 | COc1ccc(NC(=O)CNC(=O)Cn2ccc3ccccc3c2=O)c(OC)c1 | -3.8%
54 | CCOc1cc(/C=C2\SC(N3CCCCC3)=NC2=O)ccc1O | 46.9% (active)
55 | O=C(c1cccnc1)N(c1cc2sc(=O)oc2c2ccccc12)S(=O)(=O)c1ccccc1 | 2.8%
56 | COc1cc(/C=C2/SC(=S)N(Cc3ccccc3)C2=O)cc(OC)c1O | 49.6% (active)
57 | O=C(N/N=C/c1cccc(Br)c1)c1ccc(N2CCCC2=O)cc1 | 49.1% (active)
58 | CCC(C)N1CC(=O)N2Cc3[nH]c4ccccc4c3C[C@H]2C1=O (some centres undefined) | 7.3%
59 | C=CC[n+]1c(-c2ccc(C)cc2)csc1NNC(=O)Nc1ccccc1 | 42.6% (active)
60 | Cc1oc2c(C)c3oc(=O)c(CC(=O)N[C@@H](CC(C)C)C(=O)N[C@@H](Cc4ccccc4)C(=O)O)c(C)c3cc2c1C | 71.8% (active)
61 | Oc1c(CN2CCCC2)cc(COCc2ccccc2)c2cccnc12 | 49.9% (active)
62 | Cc1cc(C)c(-c2csc(NC(=O)CCCc3nc4ccccc4c(=O)[nH]3)n2)c(C)c1 | 8.9%
63 | CC(C)C(NC(=O)c1cccc(S(=O)(=O)N2CCOCC2)c1)C(=O)NCCc1ccccn1 (centres undefined) | -2.1%
64 | CC(C)(C)C(=O)Nc1c(Br)c(C2CC2)nn1-c1ccccc1 | 9.6%
65 | CC(C)Oc1ccc(S(=O)(=O)N2CCOCC2)cc1NC(=O)C1CCCC1 | 2.4%
66 | CCCC[C@H]1COCCS(=O)(=O)N1Cc1cccc(Cl)c1 | 7.9%
67 | CS(=O)(=O)c1ccc2c(c1)SC1=NC(=O)/C(=C/c3ccco3)C(=N)N12 | 76.1% (active)
68 | CCCCNC(=O)C(C)N(CCN(C)C)C(=O)CCCN1C(=O)NC(c2ccc(Cl)cc2)C(C(=O)OCc2ccccc2)=C1C (centres undefined) | -1.7%
69 | CCOc1ccc(CN2CCN(Cc3ccc4cc(F)ccc4n3)CC2CCO)cc1 (centres undefined) | -0.7%
70 | Cc1cccc(N(C(=O)c2sc(C)nc2C)C(C(=O)NCC2CCCO2)c2ccccc2)c1 (centres undefined) | -7.9%
71 | CCN(c1ccccc1)S(=O)(=O)c1cc2c(cc1C)n(C)c(=O)c(=O)n2C | -1.8%
72 | CC(Sc1nc2c([nH]c3ccccc32)c(=O)n1C)c1ccccc1 (centres undefined) | -0.4%
73 | CCCCCCCCc1c(O)nc(-n2[nH]c(C)c(CCO)c2=O)[nH]c1=O | 11.1%
74 | O=C(NCc1ccccn1)C1CCN(S(=O)(=O)c2ccc(Br)cc2)CC1 | -11.1%
75 | CC(C)(C)NC(=O)COc1ccc(CNc2ccc3[nH]c(=O)[nH]c3c2)cc1 | -10.4%

Row | SMILES | inhibition
76 | Cc1ccc(/C=N/NC(=O)CSc2nc3ccccc3o2)cc1 | 1%
77 | Cc1ccc(S(=O)(=O)N[C@@H](Cc2ccccc2)C(=O)N2CCC(C(=O)N[C@H](C(=O)O)C(C)O)CC2)cc1 (some centres undefined) | -7.8%
78 | C=CCc1cc(S(=O)(=O)c2ccc(O)c(CC=C)c2)ccc1O | -1.3%
79 | Cc1cc(OCC(=O)Nc2nccs2)c2c(C)c(C)c(=O)oc2c1 | 61.1% (active)
80 | Cc1cc(C)nc(NC2=NCC(=O)N2c2ccc(Cl)cc2)n1 | 4.1%
81 | COC(=O)[C@]1(C)CCC[C@@]2(C)C3CC[C@]4(OC(C)=O)C[C@@]3(CCC21)CC4=NO (some centres undefined) | 0.3%
82 | CCS(=O)(=O)c1ccc(-c2cccc(NC(=O)c3ccc(Br)o3)c2)nn1 | -4.8%
83 | COc1ccc(NC(=O)c2ccco2)cc1NC(=O)c1ccc(C#N)cc1F | -5.8%
84 | CCCc1cc(=O)[nH]c(SCC(=O)Nc2sc3c(c2C#N)CCCC3)n1 | 2%
85 | Cc1ccc2c(c1)N(CC(=O)N1CCOCC1)C(=O)CO2 | -3.1%
86 | CCOc1ccc(-c2c(C)n([O-])c3c([n+]2=O)CCCC3)cc1 | 3%
87 | Cc1cc2nc(-c3ccco3)c(Cc3cccc(F)c3)n2c(C)c1Br | 11.6%
88 | Cc1ccc(NC(=O)COc2ccc(/C=N\NC(=O)c3cccnc3)cc2)cc1C | 91% (active)
89 | Cc1cccc(NC(=O)CSc2nnc(CCNC(=O)OC(C)(C)C)o2)c1C | -2.3%
90 | CCCCc1ccc(NC(=O)CN2C(=O)NC(Cc3ccccc3)C2=O)cc1 (centres undefined) | -0.4%
91 | CN(C)c1ccc(-n2cccc2/C=N/n2cnnc2)cc1 | 1.5%
92 | CC(=O)N(O)CCCCCNC(=O)CCC(=O)N(O)CCCCCNC(=O)CCC(=O)N(O)CCCCCNC(=O)CCC(=O)O | -7%
93 | Cc1cccc(-n2c(SCC(N)=O)nc3c(c2=O)C2(CCCCC2)Cc2ccccc2-3)c1 | 14.6%
94 | CC(=O)N1CCN(Cc2cc(=O)oc3cc(C)ccc23)CC1 | 9.9%
95 | O=C(CSc1nc2ccccc2c(=O)[nH]1)Nc1nc(-c2ccc(Br)cc2)cs1 | 132% (active)
96 | Cc1cccc(OCCCC(=O)Nc2ccc(S(=O)(=O)N3CCCC3)cc2)c1 | -2.1%
97 | Cc1cc2c(cc1C)N1C(=O)c3cc4ccccc4cc3NC(=O)C1C(=O)N2 (centres undefined) | 7%
98 | COc1cccc(-c2nn(-c3ccccc3)cc2/C=C(\C#N)C(=O)NCCCn2ccnc2)c1 | 56% (active)
99 | CCc1ccc2[nH]c(=O)c(Cc3ccccc3)c(O)c2c1 | -4.6%
